The supplement of paper PMC11732987, “Enantioselective OTUD7B fragment discovery through chemoproteomics screening and high-throughput optimisation” (Communications Chemistry, 2025)

Tests used:
Assay in all cases: log2 ratio of Biotin-Ahx-Ub-VS probe labelling (fragment/DMSO); higher = less target engagement (more negative = stronger competition), active = hit call of the paper (q ≤ 0.05, log2 ratio ≤ -1)
Conditions in all cases: compound concentration: 200 uM; treatment time: 3 h
OTUD6B = molecular target: T1, OTUD6B (UniProt Q8N6M0)
T1 sequence (whole entry): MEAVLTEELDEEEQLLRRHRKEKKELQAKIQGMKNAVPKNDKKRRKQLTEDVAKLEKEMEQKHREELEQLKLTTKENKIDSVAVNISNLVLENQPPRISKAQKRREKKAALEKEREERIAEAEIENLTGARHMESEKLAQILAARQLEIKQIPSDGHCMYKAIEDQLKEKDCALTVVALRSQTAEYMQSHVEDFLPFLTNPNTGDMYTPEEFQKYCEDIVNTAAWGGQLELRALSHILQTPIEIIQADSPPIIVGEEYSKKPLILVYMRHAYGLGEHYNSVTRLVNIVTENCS
Method in brief: (§1)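 HEK293T lysate (495 µg per sample, in Tris/CHAPS/IGEPAL buffer with protease inhibitors) was exposed in triplicate for 3 h to fragment at 200 µM or to vehicle, then to Biotin-Ahx-Ub-VS at 0.5 µM final for 1 h. Labelled DUBs were enriched on NeutrAvidin, digested with LysC and trypsin, and analysed by diaPASEF LC-MS/MS. Spectronaut label-free quantities were normalised to the global median, and values are average log2 ratios of fragment over vehicle from an unpaired t-test. Only proteins with ≥2 unique peptides were used.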

OTUD7B = molecular target: T2, OTUD7B (UniProt Q6GQQ9)
T2 sequence (whole entry): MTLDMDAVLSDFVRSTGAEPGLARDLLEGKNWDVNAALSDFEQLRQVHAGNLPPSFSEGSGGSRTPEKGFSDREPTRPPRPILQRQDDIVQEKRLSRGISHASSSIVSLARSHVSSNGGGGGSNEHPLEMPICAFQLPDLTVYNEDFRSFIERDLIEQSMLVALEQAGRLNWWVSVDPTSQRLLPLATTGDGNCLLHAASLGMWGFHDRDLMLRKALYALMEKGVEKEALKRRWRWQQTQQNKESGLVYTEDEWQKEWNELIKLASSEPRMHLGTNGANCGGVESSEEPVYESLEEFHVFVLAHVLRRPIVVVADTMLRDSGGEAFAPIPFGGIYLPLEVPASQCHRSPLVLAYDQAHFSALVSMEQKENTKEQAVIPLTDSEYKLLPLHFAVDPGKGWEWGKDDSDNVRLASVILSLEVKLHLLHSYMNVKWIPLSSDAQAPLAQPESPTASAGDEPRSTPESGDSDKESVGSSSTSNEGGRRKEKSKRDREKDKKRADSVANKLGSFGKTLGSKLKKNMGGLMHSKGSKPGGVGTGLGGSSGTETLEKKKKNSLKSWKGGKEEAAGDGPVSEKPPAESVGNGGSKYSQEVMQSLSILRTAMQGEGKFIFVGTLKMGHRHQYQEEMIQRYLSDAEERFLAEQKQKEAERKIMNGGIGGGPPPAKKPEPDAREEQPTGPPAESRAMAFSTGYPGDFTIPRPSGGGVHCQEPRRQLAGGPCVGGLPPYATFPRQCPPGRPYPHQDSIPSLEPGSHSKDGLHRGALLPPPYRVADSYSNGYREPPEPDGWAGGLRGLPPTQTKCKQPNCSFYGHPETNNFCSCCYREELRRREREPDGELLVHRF
Method in brief: as §1

PRPF8 = PRPF8 (UniProt Q6P2Q9)
Method in brief: as §1

PSMD7 = molecular target: T3, PSMD7 (UniProt P51665)
T3 sequence (whole entry): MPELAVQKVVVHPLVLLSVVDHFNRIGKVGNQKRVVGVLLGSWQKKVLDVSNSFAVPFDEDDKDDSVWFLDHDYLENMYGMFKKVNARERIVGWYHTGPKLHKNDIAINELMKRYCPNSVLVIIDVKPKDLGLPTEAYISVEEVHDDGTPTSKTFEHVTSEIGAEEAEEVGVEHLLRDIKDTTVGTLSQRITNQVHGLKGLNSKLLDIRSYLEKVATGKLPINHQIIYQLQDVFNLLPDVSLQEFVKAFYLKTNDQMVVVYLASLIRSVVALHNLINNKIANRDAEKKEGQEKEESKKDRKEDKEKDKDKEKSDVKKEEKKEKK
Method in brief: as §1

UCHL1 = UCHL1 (UniProt P09936)
Method in brief: as §1

UCHL3 = molecular target: T4, UCHL3 (UniProt P15374)
T4 sequence (whole entry): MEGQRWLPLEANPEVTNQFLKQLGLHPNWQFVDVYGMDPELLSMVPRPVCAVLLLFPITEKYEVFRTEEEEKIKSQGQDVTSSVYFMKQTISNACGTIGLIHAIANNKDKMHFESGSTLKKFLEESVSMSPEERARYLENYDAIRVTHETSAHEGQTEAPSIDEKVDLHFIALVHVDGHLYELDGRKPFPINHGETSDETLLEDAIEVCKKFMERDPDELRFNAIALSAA
Method in brief: as §1

UCHL5 = molecular target: T5, UCHL5 (UniProt Q9Y5K5)
T5 sequence (whole entry): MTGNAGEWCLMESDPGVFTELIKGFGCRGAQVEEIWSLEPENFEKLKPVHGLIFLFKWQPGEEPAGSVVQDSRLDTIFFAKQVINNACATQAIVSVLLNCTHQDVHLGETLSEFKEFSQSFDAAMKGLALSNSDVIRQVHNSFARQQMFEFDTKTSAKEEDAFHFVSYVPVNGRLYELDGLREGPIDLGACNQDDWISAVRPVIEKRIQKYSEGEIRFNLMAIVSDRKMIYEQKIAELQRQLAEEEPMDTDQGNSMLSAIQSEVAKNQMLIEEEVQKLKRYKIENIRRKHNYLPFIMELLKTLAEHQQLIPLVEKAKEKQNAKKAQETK
Method in brief: as §1

USP10 = USP10 (UniProt Q14694)
Method in brief: as §1

USP15 = molecular target: T6, USP15 (UniProt Q9Y4E8)
T6 sequence (whole entry): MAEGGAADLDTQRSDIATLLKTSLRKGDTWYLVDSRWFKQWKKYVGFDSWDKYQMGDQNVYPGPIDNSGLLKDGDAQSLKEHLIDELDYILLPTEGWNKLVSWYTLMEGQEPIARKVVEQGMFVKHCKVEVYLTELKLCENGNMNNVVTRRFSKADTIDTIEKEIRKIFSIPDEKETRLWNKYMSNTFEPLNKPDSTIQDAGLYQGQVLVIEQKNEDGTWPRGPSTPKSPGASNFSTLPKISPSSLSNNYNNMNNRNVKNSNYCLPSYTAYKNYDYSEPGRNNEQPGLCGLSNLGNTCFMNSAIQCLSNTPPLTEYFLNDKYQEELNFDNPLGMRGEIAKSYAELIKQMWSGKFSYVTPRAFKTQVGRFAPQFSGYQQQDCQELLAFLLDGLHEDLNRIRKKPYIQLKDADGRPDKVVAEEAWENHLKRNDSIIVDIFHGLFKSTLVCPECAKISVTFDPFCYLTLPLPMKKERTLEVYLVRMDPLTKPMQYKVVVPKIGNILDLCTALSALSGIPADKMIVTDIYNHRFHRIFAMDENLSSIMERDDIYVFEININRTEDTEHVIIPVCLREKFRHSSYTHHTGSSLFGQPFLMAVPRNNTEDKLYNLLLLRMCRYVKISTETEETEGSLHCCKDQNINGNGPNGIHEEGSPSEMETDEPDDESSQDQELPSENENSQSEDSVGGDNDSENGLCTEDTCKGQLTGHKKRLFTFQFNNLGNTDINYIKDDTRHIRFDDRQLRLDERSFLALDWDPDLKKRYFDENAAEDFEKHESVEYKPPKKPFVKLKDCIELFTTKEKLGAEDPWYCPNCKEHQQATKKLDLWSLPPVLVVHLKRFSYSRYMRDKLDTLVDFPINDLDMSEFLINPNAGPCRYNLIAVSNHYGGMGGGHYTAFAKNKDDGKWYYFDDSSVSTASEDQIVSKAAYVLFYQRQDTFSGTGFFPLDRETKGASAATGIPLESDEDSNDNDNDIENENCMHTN
Method in brief: as §1

USP16 = USP16 (UniProt Q9Y5T5)
Method in brief: as §1

Measured: log2 ratio of Biotin-Ahx-Ub-VS probe labelling

Chain of USP16 (Q9Y5T5 whole entry, looked up): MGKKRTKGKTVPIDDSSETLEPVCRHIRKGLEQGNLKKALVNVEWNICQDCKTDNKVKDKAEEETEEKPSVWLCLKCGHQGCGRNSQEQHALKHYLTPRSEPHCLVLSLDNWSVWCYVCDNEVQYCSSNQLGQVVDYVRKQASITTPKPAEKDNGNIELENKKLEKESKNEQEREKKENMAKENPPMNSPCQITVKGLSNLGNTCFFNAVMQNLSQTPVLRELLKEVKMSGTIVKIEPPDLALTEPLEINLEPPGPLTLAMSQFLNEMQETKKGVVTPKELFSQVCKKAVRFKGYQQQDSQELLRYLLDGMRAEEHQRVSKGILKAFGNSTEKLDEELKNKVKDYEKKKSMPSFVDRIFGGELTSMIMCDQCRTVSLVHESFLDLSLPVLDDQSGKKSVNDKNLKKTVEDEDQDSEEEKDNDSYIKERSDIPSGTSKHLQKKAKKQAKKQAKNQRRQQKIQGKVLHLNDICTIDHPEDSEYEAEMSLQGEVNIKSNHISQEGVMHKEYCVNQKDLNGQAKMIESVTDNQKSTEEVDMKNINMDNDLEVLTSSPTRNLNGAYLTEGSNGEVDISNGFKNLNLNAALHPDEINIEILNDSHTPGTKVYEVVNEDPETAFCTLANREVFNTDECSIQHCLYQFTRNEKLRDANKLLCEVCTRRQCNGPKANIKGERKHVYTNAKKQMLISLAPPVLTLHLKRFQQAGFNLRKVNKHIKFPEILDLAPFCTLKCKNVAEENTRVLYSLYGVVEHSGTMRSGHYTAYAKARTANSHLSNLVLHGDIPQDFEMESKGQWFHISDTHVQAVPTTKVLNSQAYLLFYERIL
Chain of UCHL1 (P09936 whole entry, looked up): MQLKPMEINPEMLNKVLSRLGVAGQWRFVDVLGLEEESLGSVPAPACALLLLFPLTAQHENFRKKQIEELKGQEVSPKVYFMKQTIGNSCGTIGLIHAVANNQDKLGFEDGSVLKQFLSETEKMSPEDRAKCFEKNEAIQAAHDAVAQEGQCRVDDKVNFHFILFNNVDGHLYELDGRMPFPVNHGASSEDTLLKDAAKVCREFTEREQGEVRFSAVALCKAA
Chain of USP10 (Q14694 whole entry): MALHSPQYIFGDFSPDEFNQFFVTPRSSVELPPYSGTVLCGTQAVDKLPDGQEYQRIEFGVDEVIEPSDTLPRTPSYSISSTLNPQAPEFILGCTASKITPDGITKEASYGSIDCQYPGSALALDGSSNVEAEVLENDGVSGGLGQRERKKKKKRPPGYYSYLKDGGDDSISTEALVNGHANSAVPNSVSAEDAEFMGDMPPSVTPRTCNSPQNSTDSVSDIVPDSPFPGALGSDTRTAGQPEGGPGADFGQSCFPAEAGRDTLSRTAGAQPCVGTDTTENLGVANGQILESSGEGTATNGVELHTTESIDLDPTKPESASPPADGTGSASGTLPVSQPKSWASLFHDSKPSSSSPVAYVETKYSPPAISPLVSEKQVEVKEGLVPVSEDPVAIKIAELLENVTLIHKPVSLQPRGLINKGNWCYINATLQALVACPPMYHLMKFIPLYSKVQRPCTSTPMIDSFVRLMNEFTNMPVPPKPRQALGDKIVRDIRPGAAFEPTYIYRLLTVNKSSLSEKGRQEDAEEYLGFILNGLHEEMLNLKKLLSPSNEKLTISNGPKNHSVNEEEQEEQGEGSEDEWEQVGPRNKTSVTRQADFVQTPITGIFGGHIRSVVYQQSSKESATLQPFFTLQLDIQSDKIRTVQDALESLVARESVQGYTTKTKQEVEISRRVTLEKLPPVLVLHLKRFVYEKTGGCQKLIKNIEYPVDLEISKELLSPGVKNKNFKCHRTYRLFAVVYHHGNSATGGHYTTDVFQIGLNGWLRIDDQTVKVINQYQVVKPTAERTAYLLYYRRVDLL

Cc1nc(CC2CCN(C(=O)CCl)CC2)no1
active: UCHL1 -1.96
inactive: OTUD6B -0.781 | OTUD7B -0.652 | PRPF8 -0.314 | PSMD7 0.0562 | UCHL3 -0.269 | UCHL5 -0.792 | USP10 -0.321 | USP15 -0.77 | USP16 0.0849
